Experiment [1] concerns CHO. As to the kind of experiment: % viability of CHO cells (MTT); higher = less toxic. The conditions noted are these: 48 h. Put shortly:
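CHO cells were plated at 10^6 cells/well in 200 µL and allowed to attach overnight. Fresh medium with compound at 2 or 20 µM then replaced the old medium for 48 h. Percent viability, relative to untreated cells, came from a colorimetric tetrazolium (MTT) readout.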

In experiment [2] the test system is HepG2-A16-CD81. Description: % inhibition of HepG2 viability (CellTiter-Glo); higher = more toxic. The conditions noted are these: 5 µM. (In ATP-based viability assays light output follows the ATP content of the culture.);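 also: HepG2-A16-CD81 hepatoma cells plated as in the liver-stage assay but without sporozoites, with DMSO wells as negative and 25 µM puromycin as positive control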
Experiment [3] relates to Plasmodium falciparum NF54 stage IV/V gametocytes. Description: % inhibition of gametocyte viability (PrestoBlue); higher = more inhibition. The following applies: 48 h. Put shortly: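 In a single run, percent inhibition of gametocyte viability was calculated relative to vehicle and kill controls. The wells held 100 µL of Stage IV/V NF54 gametocytes at 2% gametocytaemia and 5% haematocrit, with compound at 1 or 5 µM. Plates stood at 37 °C in hypoxic conditions for 48 h. After that, 10 µL PrestoBlue was added for 2 h, and 70 µL of supernatant was transferred for fluorescence reading at 612 nm.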

The subject of experiment [4] is Plasmodium falciparum NF54 asexual blood stage. Description: % inhibition of asexual blood stage proliferation (pLDH); higher = more inhibition. The following applies: 72 h. Put shortly: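 Percent inhibition of asexual proliferation, normalised to controls, was determined in a screen repeated on two separate occasions. Plasmodium falciparum NF54 ring-stage cultures (1% haematocrit, 2% parasitaemia) received compound at 2 or 20 µM and were incubated for 72 h at 37 °C under 4% CO2, 3% O2 and 93% N2. A colorimetric parasite lactate dehydrogenase readout at 620 nm gave survival.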

Experiment [5] concerns Plasmodium falciparum NF54 stage IV/V gametocytes. As to the kind of experiment: % inhibition of gametocyte viability (ATP bioluminescence); higher = more inhibition. The following applies: 24 h. An outline of the steps: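 Enriched stage IV/V NF54 gametocytes were exposed to compound at 1 or 5 µM for 24 h at 37 °C in 96-well plates. Percent inhibition of gametocyte viability was derived from a bioluminescent ATP readout, normalised to controls within a single run.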

Experiment [6] has the same test system. Description: % inhibition of gametocyte viability (luciferase reporter); higher = more inhibition. The conditions noted are these: 48 h. Put shortly:
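Percent inhibition came from luminescence and was normalised to controls in a single run. Gametocytes (stage IV/V, NF54-Pfs16-GFP-Luc line, 2% gametocytaemia, 2% haematocrit) were treated with compound at 1 or 5 µM and incubated for 48 h at 37 °C without agitation under hypoxia. Readings used 30 µL lysate with 30 µL Promega luciferin substrate on a GloMax-Multi+ reader, integrating for 10 s.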

Where only a bound is given, the exact number is not on record here.

Take `COc1ccccc1CN[C@H]1C2CCN(CC2)[C@H]1C(c1ccccc1)c1ccccc1`: the “% viability of CHO cells” value in experiment [1] (2 µM) is 102%; in experiment [1] (20 µM), 117%. Besides, in experiment [2], the “% inhibition of HepG2 viability” value was -1%. Further, the “% inhibition of gametocyte viability” value was 17.5% in experiment [3] (1 µM); 8.85% in experiment [3] (5 µM); 7.68% in experiment [5] (1 µM); 29.7% in experiment [5] (5 µM); 15.2% in experiment [6] (1 µM); less than 0% in experiment [6] (5 µM). In addition, the “% inhibition of asexual blood stage proliferation” value in experiment [4] (2 µM) is -2.68%; in experiment [4] (20 µM) it was 93%.
For `CC(C)Oc1cccc(NC(=O)c2ccccc2C(F)(F)F)c1`, the “% viability of CHO cells” value in experiment [1] (2 µM) came to 88.6%; in experiment [1] (20 µM), 112%. Moreover, the “% inhibition of HepG2 viability” value in experiment [2] was found to be 3.41%. For the same molecule, the “% inhibition of gametocyte viability” value in experiment [3] (1 µM) is 2.75%; in experiment [3] (5 µM) it was less than 0%; in experiment [5] (1 µM), 3.08%; in experiment [5] (5 µM), less than 0%; in experiment [6] (1 µM), less than 0%; in experiment [6] (5 µM) it was less than 0%. The entries for the “% inhibition of asexual blood stage proliferation” value in experiment [4] (2 µM) and in experiment [4] (20 µM) were 2.15% and 9.83%, respectively.
For `O=C(NC12CC3CC(CC(C3)C1)C2)c1cc2ccccc2[nH]1`, the “% viability of CHO cells” value in experiment [1] (2 µM) amounted to 103%; in experiment [1] (20 µM) it was 134%. Also, the “% inhibition of HepG2 viability” value in experiment [2] is 5.16%. Also, the “% inhibition of gametocyte viability” value in experiment [3] (1 µM) was 36.4%; in experiment [3] (5 µM), 12.5%; in experiment [5] (1 µM), less than 0%; in experiment [5] (5 µM) it was less than 0%; in experiment [6] (1 µM), less than 0%; in experiment [6] (5 µM), less than 0%. Besides, the “% inhibition of asexual blood stage proliferation” value came to 35% in experiment [4] (2 µM) and 73.8% in experiment [4] (20 µM).
For the molecule `C[C@@]1(O)[C@H](O)[C@@H](CO)O[C@H]1n1ccc2c(N)ncnc21`, the “% viability of CHO cells” value stood at 127% in experiment [1] (2 µM) and 92% in experiment [1] (20 µM). For the same molecule, the “% inhibition of HepG2 viability” value in experiment [2] is -1.39%. Moreover, the “% inhibition of gametocyte viability” value in experiment [3] (1 µM) is less than 0%; in experiment [3] (5 µM) it was 2.26%; in experiment [5] (1 µM), 12.3%; in experiment [5] (5 µM), 7.84%; in experiment [6] (1 µM), 1.8%; in experiment [6] (5 µM), less than 0%. In addition, the “% inhibition of asexual blood stage proliferation” value in experiment [4] (2 µM) is 14.8%; in experiment [4] (20 µM) it was 43.2%.
As to `CN1C(=O)C(c2ccccc2)C(=O)N(c2ccccc2)c2cc(C(F)(F)F)ccc21` (stereo not drawn), the “% viability of CHO cells” value in experiment [1] (2 µM) stood at 95.2%; in experiment [1] (20 µM), 110%. Besides, the “% inhibition of HepG2 viability” value in experiment [2] stood at 3.09%. For the same molecule, the “% inhibition of gametocyte viability” value in experiment [3] (1 µM) was 20.2%; in experiment [3] (5 µM), 14.5%; in experiment [5] (1 µM) it was less than 0%; in experiment [5] (5 µM), less than 0%; in experiment [6] (1 µM) it was 11.6%; in experiment [6] (5 µM), less than 0%. Further, the “% inhibition of asexual blood stage proliferation” value in experiment [4] (2 µM) is -15.6%; in experiment [4] (20 µM), 32.9%.
Consider `CCN1CCN(Cc2nc3ccc([N+](=O)[O-])cc3c(=O)n2-c2ccccc2F)CC1`, for which the “% viability of CHO cells” value in experiment [1] (2 µM) and in experiment [1] (20 µM) was 105% in each case. Moreover, the “% inhibition of HepG2 viability” value in experiment [2] is -4.34%. Moreover, the “% inhibition of gametocyte viability” value was less than 0% in experiment [3] (1 µM); less than 0% in experiment [3] (5 µM); 13.8% in experiment [5] (1 µM); 17.7% in experiment [5] (5 µM); 9.48% in experiment [6] (1 µM); less than 0% in experiment [6] (5 µM). The figures for the “% inhibition of asexual blood stage proliferation” value in experiment [4] (2 µM) and in experiment [4] (20 µM) were 33% and 24.4%, respectively.
On to `Nc1c(C(=O)NCc2ccco2)c2nc3ccccc3nc2n1CCN1CCCCC1`, for which the “% viability of CHO cells” value in experiment [1] (2 µM) turned out to be 104%; in experiment [1] (20 µM), 57.3%. Also, the “% inhibition of HepG2 viability” value in experiment [2] was found to be 10.7%. For the same molecule, the “% inhibition of gametocyte viability” value in experiment [3] (1 µM) turned out to be 23.5%; in experiment [3] (5 µM), 46.1%; in experiment [5] (1 µM), 51.4%; in experiment [5] (5 µM) it was 59.7%; in experiment [6] (1 µM), 13.7%; in experiment [6] (5 µM), 0.236%. The “% inhibition of asexual blood stage proliferation” value was determined as 77.4% in experiment [4] (2 µM) and 116% in experiment [4] (20 µM).
In the case of `NC1(C(=O)O)CCP(=O)(O)CC1` (stereo not drawn), the “% viability of CHO cells” value in experiment [1] (2 µM) was 113%; in experiment [1] (20 µM) it was 81.6%. For the same molecule, the “% inhibition of HepG2 viability” value in experiment [2] is -2.82%. For the same molecule, the “% inhibition of gametocyte viability” value in experiment [3] (1 µM) is less than 0%; in experiment [3] (5 µM), less than 0%; in experiment [5] (1 µM) it was less than 0%; in experiment [5] (5 µM), less than 0%; in experiment [6] (1 µM), less than 0%; in experiment [6] (5 µM), 9.64%. The “% inhibition of asexual blood stage proliferation” value in experiment [4] (2 µM) stood at 12.3%; in experiment [4] (20 µM), 13.4%.
As to `COc1cc(C(C)(C)CCCC(C)C)cc(OC)c1OC`, the “% viability of CHO cells” value in experiment [1] (2 µM) is 108%; in experiment [1] (20 µM) it was 76.7%. Also, in experiment [2], the “% inhibition of HepG2 viability” value is 7.92%. Further, the “% inhibition of gametocyte viability” value is 11.5% in experiment [3] (1 µM); 6.64% in experiment [3] (5 µM); 2.47% in experiment [5] (1 µM); less than 0% in experiment [5] (5 µM); 8.33% in experiment [6] (1 µM); less than 0% in experiment [6] (5 µM). The “% inhibition of asexual blood stage proliferation” value in experiment [4] (2 µM) is -22%; in experiment [4] (20 µM), 48.9%.
On to `COC(=O)Nc1nc2ccccc2[nH]1`, for which the “% viability of CHO cells” value is 99.1% in experiment [1] (2 µM) and 110% in experiment [1] (20 µM). In experiment [2], the “% inhibition of HepG2 viability” value was -1.93%. Further, the “% inhibition of gametocyte viability” value in experiment [3] (1 µM) was less than 0%; in experiment [3] (5 µM), less than 0%; in experiment [5] (1 µM) it was 1.54%; in experiment [5] (5 µM), less than 0%; in experiment [6] (1 µM), less than 0%; in experiment [6] (5 µM), less than 0%. The “% inhibition of asexual blood stage proliferation” value in experiment [4] (2 µM) came to 6.96%; in experiment [4] (20 µM), 10.6%.
Regarding `C[N+]1(C)CCCC(OC(=O)C(O)(c2ccccc2)c2ccccc2)C1` (stereo not drawn), the “% viability of CHO cells” value in experiment [1] (2 µM) was 122%; in experiment [1] (20 µM), 140%. For the same molecule, the “% inhibition of HepG2 viability” value in experiment [2] is -0.474%. The “% inhibition of gametocyte viability” value was 23.3% in experiment [3] (1 µM); 9.34% in experiment [3] (5 µM); less than 0% in experiment [5] (1 µM); less than 0% in experiment [5] (5 µM); less than 0% in experiment [6] (1 µM); 3.73% in experiment [6] (5 µM). In addition, the “% inhibition of asexual blood stage proliferation” value in experiment [4] (2 µM) came out at 26%; in experiment [4] (20 µM), 73.9%.
Consider `C[C@H]1CC[C@]2(NC1)O[C@H]1C[C@H]3[C@@H]4CC[C@H]5C[C@@H](O)CC[C@]5(C)[C@H]4CC[C@]3(C)[C@H]1[C@@H]2C`, for which the “% viability of CHO cells” value in experiment [1] (2 µM) was 105%; in experiment [1] (20 µM), 117%. The “% inhibition of HepG2 viability” value in experiment [2] was -5.8%. The “% inhibition of gametocyte viability” value in experiment [3] (1 µM) is 13.5%; in experiment [3] (5 µM), 28.1%; in experiment [5] (1 µM) it was less than 0%; in experiment [5] (5 µM), less than 0%; in experiment [6] (1 µM), 14.1%; in experiment [6] (5 µM) it was 0.706%. Besides, the “% inhibition of asexual blood stage proliferation” value worked out at 35.3% in experiment [4] (2 µM) and 33.7% in experiment [4] (20 µM).
In the case of `CCCCc1ccc(C(=O)O)nc1`, the “% viability of CHO cells” value in experiment [1] (2 µM) was found to be 90.2%; in experiment [1] (20 µM), 130%. The “% inhibition of HepG2 viability” value in experiment [2] is -0.607%. Further, the “% inhibition of gametocyte viability” value in experiment [3] (1 µM) was less than 0%; in experiment [3] (5 µM), 2.97%; in experiment [5] (1 µM), 5.47%; in experiment [5] (5 µM), less than 0%; in experiment [6] (1 µM) it was 7.1%; in experiment [6] (5 µM), 6.9%. In addition, the figures for the “% inhibition of asexual blood stage proliferation” value in experiment [4] (2 µM) and in experiment [4] (20 µM) were 83.3% and 44%, respectively.

The values are drawn from the supplement of paper PMC7801607.
